Compound activity: PubChem BioAssay, National Center for Advancing Translational Sciences (NCATS)
Shiga inhibitor: Shiga toxin inhibition | Vero cells, Shiga toxin protein synthesis inhibition reporter | inhibition, % at 38.7 µM | hit rate 9.2% among 290,000 | AID 2315; in the data active = inhibition mostly above about 28%, no sharp cut-off; inactive = mostly below about 43%; note: 0% is about no effect
Cycloheximide cs: affects cycloheximide protein synthesis inhibition readout, counter-screen; cell reporter, cycloheximide protein synthesis inhibition counterscreen; max response, %; AID 2314; hit rate 12% among 300,000; in the data active = max response mostly above about 13%, no sharp cut-off; inactive = mostly below about 14%; note: read at 38.3 µM for the half of the compounds with a filed dose; 0% is about no effect
Pf growth 96h: inhibits malaria parasite growth, 96 h. P. falciparum luciferase reporter growth, 96 h. hit rate 6.9% among 320,000. Potency, µM (top dose mostly 28.7 µM), without a hit: top-dose activity change, negative = inhibition, usual class: inhibitors. AID 504834; note: potency is the fitted concentration of half-maximal effect; % is set by controls: 0 for no effect and ±100 for the full control effect
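96 h incubation, 37 C, 5% CO2, of luciferase-reporter P. falciparum-infected RBCs (2% hematocrit, 0.05% parasitemia final) with test compounds; endpoint luminescence.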
Pf growth 48h: inhibits P. falciparum growth in the first generation, 48 h | AID 504832 | hit rate 5.9% among 310,000 | P. falciparum luciferase growth in erythrocytes, 48 h | Potency, µM (titrated, usually from 28.7 µM), inactives show at the highest dose activity change, negative = inhibition, usual class: inhibitors; note: potency is the fitted concentration of half-maximal effect; % is set by controls: 0 for no effect and ±100 for the full control effect
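Erythrocytes infected with P. falciparum carrying an integrated firefly luciferase reporter (2% hematocrit, 0.1% parasitemia final) were exposed to compounds in RPMI 1640 with 0.5% Albumax at 37 C, 5% CO2. Growth inhibition was scored as reduced luminescence.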
HCV inh: blocks hepatitis C virus; Huh7.5.1 HCVcc-Cre infection, luciferase reporter, 44 h; Potency, µM (titrated, usually from 41.8 µM), without a hit: top-dose activity change, negative = inhibition, actives largely listed as inhibitors; hit rate 3.4% among 340,000; note: potency is the fitted concentration of half-maximal effect; % is set by controls: 0 for no effect and ±100 for the full control effect
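Seed cells (1,000/well) for 4 h; treat with compound and infect with HCVcc-Cre, moi about 0.5. Incubate 44 h, then detect luciferase activity.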
HCMV inh: human cytomegalovirus inhibition. hit rate 4.5% among 410,000. activity change, negative = inhibition, % at 57.5 µM. HFF cells, HCMV-luciferase reporter, 72 h; hits give low values; in the data active = activity change below about -60%; inconclusive = no clear call, values can overlap the other calls; inactive = above about -39%; note: % is set by controls: 0 for no effect and ±100 for the full control effect
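HFF cells seeded 16 h at 37C, treated with compounds, infected with luciferase-reporter HCMV at MOI 1 PFU/cell; luciferase read at 72 h post infection, normalized to buffer-only and Salinomycin controls.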
Numbers without * were called inactive; i = inactive; u = inconclusive; x = no result given; [ ] = remark or other dose. Rows were chosen to be rich in hits. Some 21% of all compounds tested hit in one or more screens of this group. Unless noted, calls come from the whole dose curve; as a rule, active = well fitted inhibition curve with a large enough effect; inconclusive = small, poorly fitted or top-dose-only effect, or another doubt; inactive = no such curve, though single readings can be large or run the other way.

SMILES	Shiga inhibitor	Cycloheximide cs	Pf growth 96h	Pf growth 48h	HCV inh	HCMV inh
COC(=O)[C@@]12CCCN1[C@H](c1ccc(SC3CCCCC3)cc1)[C@H]1C(=O)N(C)C(=O)[C@H]12	x	x	u	10µM*	-7%	-20
O=C(O)C(c1ccccc1)N1C(=O)c2ccccc2C1=O (centres undefined)	-11	-1	1%	-12%	14%	-8
Cc1ccc(C)c(S(=O)(=O)N2CCN(C(C)C(=O)Nc3ccccc3-c3ccccc3)CC2)c1 (centres undefined)	-2	3	4.1µM*	9.3µM*	u	-13
COCCn1c(C)cc(/C=C2\NC(=S)N(C)C2=O)c1C	47*	17*	u	u	-14%	-21
CCOc1ccc2c(c1)-c1c(ssc1=S)C(C)(C)N2C(=O)CSC1=NCCS1	-2	-6	1.7µM*	u	u	u
COc1ccc2c(c1)c1c(c(=O)n(-c3cccc(Cl)c3)c(=O)n1CC(=O)N1CCCC1)n2C	x	x	x	x	x	-2
Cc1ccc(C2=NNC(c3cccc(F)c3)S2)cc1 (centres undefined)	3	8	12µM*	i	-12%	69
O=C(N/N=C/c1cc([N+](=O)[O-])ccc1O)c1ccncc1	-6	-2	u	8.3µM*	-12%	37
COC(=O)c1ccc(-n2c(C)cc(C(=O)COC(=O)C3=COCCO3)c2C)cc1	x	x	x	x	9%	-66*
CC(=O)Nc1ccc(NC(=O)C(C)OC(=O)C2(c3ccc(Cl)cc3)CCCC2)cc1 (centres undefined)	-13	-2	12µM*	9.3µM*	-6%	39
CCc1ccc(NCc2nc3ccccc3c(=O)[nH]2)cc1	88*	25*	-40%	-61%	u	149
Cc1ccc(CNC(=O)CCCCn2c(=O)c3ccccc3n(Cc3ccc(Cl)cc3)c2=O)cc1	x	x	x	x	x	-5
Cc1cc(C(=O)OCC(=O)Nc2ccccc2F)c(C)o1	98*	15*	98%	38%	11%	-22
COc1ccc(C)cc1Nc1n[n+](-c2ccccc2)c(-c2ccc(NC(C)=O)cc2)s1	0	2	u	u	0%	-27
O=c1cc(-c2ccccc2)[nH]c2cc(Cl)ccc12	-14	5	8.3µM*	4.7µM*	-3%	-25
Cc1c(C(=S)Nc2ccccc2)cnn1-c1ccc([N+](=O)[O-])cc1	-7	-5	u	-9%	u	u
CCN(CC)C(=O)c1c(NC(=O)c2cccc(C)c2)sc2c1CCC(C)C2 (centres undefined)	x	x	x	x	x	-20
CC(=O)Nc1ccc(N2CCOCC2)c(S(=O)(=O)Nc2ccccc2Cl)c1	x	x	x	x	x	-11
Cc1ccc(-c2ccc(SCC(=O)c3ccccc3)nn2)cc1	66	30*	u	64%	-25%	-27
COc1cccc(Nc2nnc(-c3cc4ccc(O)cc4oc3=O)s2)c1	x	x	x	x	x	16
CC(C)OC(=O)n1c(=S)oc2ccccc21	68*	44*	7%	x	9%	22
Cc1noc(-c2ccc(-c3noc(-c4ccccc4)n3)cc2)n1	x	x	x	x	x	50
CCN(CC)CCN(C(=O)c1ccc2ccccc2c1)c1nc2ccc(F)cc2s1	51*	9	25%	31%	u	56
COc1ccc(C(=O)NCCCc2nc3ccccc3n2Cc2cc(C)ccc2C)cc1OC	13	-3	10µM*	12µM*	5%[8.37 µM]	-10
C(=N\Nc1nc2ccccc2[nH]1)/c1ccccn1	-12	-6	342%	-41%	-2%	-100*
SMILES	Shiga inhibitor	Cycloheximide cs	Pf growth 96h	Pf growth 48h	HCV inh	HCMV inh
O=C(CSc1nc2ccc(Cl)cc2[nH]1)c1c[nH]c2ccccc12	6	8	14%	-10%	-20%	-1
Cc1cc(NCCOCCO)n2ncc(-c3ccc(Cl)cc3)c2n1	74*	23*	i	444%	u	92
COc1cccc(C(=O)Nc2nc(-c3ccc4c(c3)OCO4)cs2)c1	16	3	1%	1%	-10%	10
CCCCCCCCOC(=O)c1c(CSC(=N)N)n(C)c2cc(Br)c(OC(C)=O)cc12	-10	-3	10µM*	u	11µM*	-92*
Cc1cc(C)c(C(N)=O)c(SCC(=O)c2cc(C)c(C)cc2C)n1	-6	12	i	9%	u	-35
Cc1ccc(NC(=O)CC2SC(=O)NC2=O)cc1 (centres undefined)	-1	-1	1%	-4%	3%	10
O=C(COC(=O)Cc1ccccc1F)NNC(=O)c1ccc([N+](=O)[O-])cc1	x	x	21%	10%	-23%	-29
CCOC(=O)Nc1ccc([N+](=O)[O-])cc1OC	x	x	x	x	-7%	21
CC(C)(C)c1ccc(C(=O)N2CCC(c3noc(-c4ccc(S(=O)(=O)N5CCCC5)cc4)n3)CC2)cc1	x	x	x	x	x	6
Cc1ccc(-c2csc3nnc(SCC(=O)Nc4nsc(-c5ccccc5)n4)n23)cc1	-8	0	x	u	u	u
COC(=O)Nc1ccc(S(=O)(=O)N2CCC(C(=O)NC3CCCCC3)CC2)cc1	-1	3	u	u	16%	-12
Cc1ccc(C)c(NC(=O)C(=O)NCCc2csc3nc(-c4ccccc4C)nn23)c1	x	x	x	x	x	-68*
COc1ccc(N(CC(=O)Nc2ccccc2C(=O)N2CCOCC2)S(=O)(=O)c2ccc(F)cc2)cc1	1	5	10µM*	-1%	-1%	-37
COc1cc(-c2cc(C(=O)N3CCN(c4ccccn4)CC3)c3ccccc3n2)cc(OC)c1OC	-10	1	47%	u	13µM*	40
Cc1sc2ncnc(NCc3ccco3)c2c1C	6	-3	9.3µM*	-5%	u	-36
CCc1cccc(NC(=O)c2ccc3c(=O)n4c(nc3c2)CCCCC4)c1	76*	38*	-15%	u	13µM*	-17
CCN1C(=O)c2ccccc2Sc2ccc(NC(=O)Nc3ccc(Br)c(C)c3)cc21	x	x	x	x	x	-102*
